Results: PubChem BioAssay AID488815 (Broad Institute, 2010)
Measured potencies and affinities stand elsewhere. Records with an inconclusive call do not appear. Calls of active or inactive are those of the source. How the calls were made is not given here.

target: CAAX prenyl protease 1 (Saccharomyces cerevisiae (strain ATCC 204508 / S288c)) (UniProt P47154); assay: Ste24 protease inhibitors, dose response, biochemical, S. cerevisiae, plate reader, cherry-pick (AID 488815); conditions: yeast Ste24 protease activity; series mostly up to 10 µM; activity change, negative = inhibition: at the top concentration;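 further: 0% = neutral control wells and -100% = no enzyme wells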
Sequence (P47154 whole entry, looked up): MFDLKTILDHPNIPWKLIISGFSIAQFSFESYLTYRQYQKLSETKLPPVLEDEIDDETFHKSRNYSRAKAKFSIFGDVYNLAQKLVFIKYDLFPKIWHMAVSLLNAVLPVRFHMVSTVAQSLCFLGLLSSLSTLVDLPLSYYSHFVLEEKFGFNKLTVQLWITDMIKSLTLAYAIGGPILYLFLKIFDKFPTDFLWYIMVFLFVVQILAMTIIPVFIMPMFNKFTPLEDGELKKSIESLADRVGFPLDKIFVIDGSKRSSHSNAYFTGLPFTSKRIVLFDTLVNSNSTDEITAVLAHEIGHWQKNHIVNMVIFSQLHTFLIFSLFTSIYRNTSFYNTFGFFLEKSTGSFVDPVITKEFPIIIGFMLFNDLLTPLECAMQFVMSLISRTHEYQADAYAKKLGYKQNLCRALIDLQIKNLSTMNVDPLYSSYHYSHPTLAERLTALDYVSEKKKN

Activity change, negative = inhibition, inactive:
COc1cccc(C(=O)Nc2nnc(SCC(=O)NC3CCCC3)s2)c1 -14.9%
CN(C)CC(C)(C)CNC(=S)NCc1ccc2c(c1)OCO2 19.4%
O=C1CCCC(O)=C1N=Nc1ccc2ncsc2c1 -2.85%
CC(C)c1cccc(OCC(=O)Nc2ccc(S(=O)(=O)Nc3ccccn3)cc2)c1 -3.69%
COc1ccc(CN2CCN(C(c3ccc(F)cc3)c3ccc(F)cc3)CC2)c(OC)c1OC 18.6%
O=C(COC(=O)c1ccc(S(=O)(=O)N2CCCC2)cc1)NCc1ccccc1 33.6%
CCN(CC)CCN(C(=O)c1ccc2ccccc2c1)c1nc2ccc(F)cc2s1 18.9%
COc1cc2c(cc1OC)C(C)N(C(=O)c1cc3c(=O)oc4ccc(C)cc4c3s1)CC2 (stereo not drawn) 15.4%
CCCCn1c(=O)[nH]c(=O)c2c1nc(-c1ccc(OC)c(Br)c1)n2CC(C)C 23.6%
Cc1ccc(OCCN2C(=O)C(=O)c3cc(C)ccc32)cc1 14.9%
CN(C(=O)COC(=O)c1cn(-c2ccccc2)nc1-c1ccccc1)C1CCS(=O)(=O)C1 (stereo not drawn) 17.9%
CCn1cc(/C=C(\NC(=O)c2ccccc2)C(=O)N2CCOCC2)c2ccccc21 -6.81%
COc1cccc(-c2nc(C#N)c(N3CCN(C(=O)c4ccco4)CC3)o2)c1 20.7%
Cc1cc(C(=O)N/N=C/c2c3ccccc3cc3ccccc23)n[nH]1 0.0888%
COc1ccc(C)cc1NC(=O)CN1C(=O)COc2ccc(S(=O)(=O)N3CCOCC3)cc21 29.9%
CCCOc1ccccc1C(=O)NCCCC(=O)O 0.511%
CCn1c(COc2cccc(C)c2)nnc1SCC(=O)NC1CCCC1 18.5%
CC1=C(C(=O)OCc2ccccc2)C(c2ccc(-c3ccccc3)cc2)NC(=O)N1CCCC(=O)O (stereo not drawn) 21.9%
COc1cccc(/C=N/NC(=O)c2nnn(-c3nonc3N)c2C(C)C)c1OCc1ccc(F)cc1 14.3%
c1ccc(Nc2cccc(Nc3ccccc3)n2)cc1 67%
CN1CCN(Cc2c(C(=O)N/N=C/c3cccc(Br)c3)nnn2-c2nonc2N)CC1 13.2%
CC(=O)c1c(C)oc2ccc(NS(=O)(=O)c3ccc(C(=O)O)cc3)cc12 32%
O=c1c(-c2ccccc2)c(O)c2ccccc2n1-c1ccccc1 8.18%
